Consider eleven compounds from ChEMBL document CHEMBL3988442, “University of Dundee, Small-Polar-MMV Screening Library” (2021).

For some of these results: Measured potencies and affinities stand elsewhere.

Common to all, as to set-up: scale not given: direction of the effect not stated beside the values
Assay [1] has as its target Protein translocase subunit SecA (Escherichia coli (strain K12)) (UniProt P10408). The experiment in a line: Assay to Identify E. coli SecA ATPase Inhibitors. Format: functional. Conditions: 30 µM.
Assay [2] has as its target T1, Ubiquitin-activating enzyme e1, putative (Leishmania donovani (strain BPK282A1)) (UniProt E9BSI1).
T1 sequence (whole entry): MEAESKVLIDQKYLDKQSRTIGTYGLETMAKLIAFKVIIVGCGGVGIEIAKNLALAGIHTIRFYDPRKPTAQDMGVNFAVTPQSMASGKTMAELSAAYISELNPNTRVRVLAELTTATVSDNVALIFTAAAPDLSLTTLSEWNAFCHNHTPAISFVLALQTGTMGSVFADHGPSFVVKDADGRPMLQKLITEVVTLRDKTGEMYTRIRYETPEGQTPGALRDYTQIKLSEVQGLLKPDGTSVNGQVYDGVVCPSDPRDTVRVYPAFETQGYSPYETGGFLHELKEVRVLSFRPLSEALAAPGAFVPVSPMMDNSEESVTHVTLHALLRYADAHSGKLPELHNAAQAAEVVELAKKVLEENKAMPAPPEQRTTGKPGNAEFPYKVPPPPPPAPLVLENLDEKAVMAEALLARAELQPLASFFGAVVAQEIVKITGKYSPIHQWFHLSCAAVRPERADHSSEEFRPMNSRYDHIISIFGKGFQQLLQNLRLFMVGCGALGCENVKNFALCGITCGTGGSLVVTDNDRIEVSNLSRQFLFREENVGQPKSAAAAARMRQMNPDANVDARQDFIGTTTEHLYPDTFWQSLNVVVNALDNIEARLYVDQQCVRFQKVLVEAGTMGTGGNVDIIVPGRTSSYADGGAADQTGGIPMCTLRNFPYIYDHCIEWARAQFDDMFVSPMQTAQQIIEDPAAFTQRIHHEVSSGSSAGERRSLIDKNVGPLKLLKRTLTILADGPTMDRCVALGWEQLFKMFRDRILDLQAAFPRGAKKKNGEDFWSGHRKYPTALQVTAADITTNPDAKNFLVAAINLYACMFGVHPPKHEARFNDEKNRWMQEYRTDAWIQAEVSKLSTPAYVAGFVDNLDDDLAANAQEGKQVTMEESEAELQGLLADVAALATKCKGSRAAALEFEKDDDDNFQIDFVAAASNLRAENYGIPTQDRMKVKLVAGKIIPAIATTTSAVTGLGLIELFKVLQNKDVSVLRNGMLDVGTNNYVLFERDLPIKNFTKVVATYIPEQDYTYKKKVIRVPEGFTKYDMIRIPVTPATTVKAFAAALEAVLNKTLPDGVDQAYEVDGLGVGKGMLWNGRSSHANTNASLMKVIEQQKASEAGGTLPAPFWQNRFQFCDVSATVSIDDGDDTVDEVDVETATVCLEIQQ
The experiment in a line: Leishmania donovani Ubiquitin Activating Enzyme (LdE1). Format: functional. The following applies: 30 µM.

The target of assay [3] is AMP-activated protein kinase, AMPK (Homo sapiens) (UniProt P54646+O43741+P54619+Q9UGJ0+Q9Y478+Q13131+Q9UGI9). The experiment in a line: AMP-dependent Kinase enzyme assay. An in vitro enzyme assay that detects ADP turnover that is directly proportional to AMPK activity. This uses naive AMPK that is activated during the assay with MK-8722. Format: functional. Conditions: 30 µM.

The target in assay [4] is Sialic acid-binding Ig-like lectin 9 (Homo sapiens) (UniProt Q9Y336). Put plainly: Hs-Siglec9 ALPHAscreen SOP 20170721. The following applies: 10 µM. (In general: Alpha assays give light when donor and acceptor beads are brought close together.)
For assay [5], the system named is Trypanosoma cruzi. Put plainly: Trypanosoma cruzi phosphomannomutase and mannose-1-phosphate guanylyltransferase assay. The assay is classed as functional. The following applies: 10 µM.
For assay [6], the target named is T2, Arginase-2, mitochondrial (Homo sapiens) (UniProt P78540).
T2 sequence (whole entry): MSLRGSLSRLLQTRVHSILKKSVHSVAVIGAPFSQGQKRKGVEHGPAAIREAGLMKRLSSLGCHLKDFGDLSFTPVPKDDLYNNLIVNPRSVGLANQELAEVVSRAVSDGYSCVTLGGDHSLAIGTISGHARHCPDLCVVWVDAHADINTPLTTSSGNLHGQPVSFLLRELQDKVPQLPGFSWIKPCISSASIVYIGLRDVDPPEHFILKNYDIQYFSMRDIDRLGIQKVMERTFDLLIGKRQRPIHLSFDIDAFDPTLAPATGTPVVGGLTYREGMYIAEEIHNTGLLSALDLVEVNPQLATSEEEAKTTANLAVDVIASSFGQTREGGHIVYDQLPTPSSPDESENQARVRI
Put plainly: in vitro enzyme assay to detect the production of urea directly proportional to the activity of Arginase II. Also: in the data most compounds retested in dose-response had high values. Format: functional. The following applies: 33.3 µM.

The target in assay [7] is T3, Proteasome subunit beta (Trypanosoma cruzi) (UniProt O96673).
T3 sequence (whole entry): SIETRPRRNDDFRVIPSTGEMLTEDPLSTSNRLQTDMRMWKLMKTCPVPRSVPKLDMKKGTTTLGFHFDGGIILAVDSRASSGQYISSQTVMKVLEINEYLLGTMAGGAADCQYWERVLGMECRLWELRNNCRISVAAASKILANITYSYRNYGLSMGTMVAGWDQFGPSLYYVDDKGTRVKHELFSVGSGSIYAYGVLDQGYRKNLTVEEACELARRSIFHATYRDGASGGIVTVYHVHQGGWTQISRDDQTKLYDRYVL
Put plainly: Trypanosoma cruzi proteasome chymotrypsin-like activity (TcProtChymo) assay. Also: in the data most compounds retested in dose-response had high values. The assay is classed as functional. Conditions: 9.37 µM.

Assay [8] is filed under the species Homo sapiens. Put plainly: To identify inhibition of the IFN signalling (Jak-Stat) pathway via expression of an eGFP reporter gene under the control of an IFN-stimulated response element (ISRE) containing MxA promoter. The assay is classed as functional. The following applies: 30 µM. For orientation: A reporter such as luciferase makes a cellular process visible.

The target of assay [9] is T4, Tyrosyl-tRNA synthetase, putative (Trypanosoma cruzi (strain CL Brener)) (UniProt Q4DSP6).
T4 sequence (whole entry): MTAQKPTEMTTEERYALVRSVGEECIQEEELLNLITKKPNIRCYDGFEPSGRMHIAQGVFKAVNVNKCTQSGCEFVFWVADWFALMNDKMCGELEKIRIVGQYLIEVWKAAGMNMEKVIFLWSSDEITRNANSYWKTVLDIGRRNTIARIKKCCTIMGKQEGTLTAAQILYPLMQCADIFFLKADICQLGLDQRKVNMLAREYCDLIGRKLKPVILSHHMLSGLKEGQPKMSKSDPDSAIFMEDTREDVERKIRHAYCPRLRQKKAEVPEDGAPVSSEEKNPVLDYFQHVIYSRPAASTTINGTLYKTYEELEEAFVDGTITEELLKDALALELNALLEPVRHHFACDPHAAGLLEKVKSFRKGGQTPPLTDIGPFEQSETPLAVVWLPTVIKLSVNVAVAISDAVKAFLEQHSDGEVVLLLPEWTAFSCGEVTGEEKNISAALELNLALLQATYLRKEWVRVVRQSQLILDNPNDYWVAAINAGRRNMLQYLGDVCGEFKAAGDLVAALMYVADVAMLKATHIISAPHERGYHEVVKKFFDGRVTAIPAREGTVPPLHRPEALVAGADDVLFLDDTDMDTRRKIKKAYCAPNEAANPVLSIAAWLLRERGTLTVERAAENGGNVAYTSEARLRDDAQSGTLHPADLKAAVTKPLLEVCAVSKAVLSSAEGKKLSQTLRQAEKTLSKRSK
The experiment in a line: Trypanosoma cruzi tyrosyl tRNA synthetase (TcYRS) _High Tyrosine SOP. Also: in the data most compounds retested in dose-response had high values. Format: functional. Conditions: 30 µM.

Assay [10] has as its target T4, Tyrosyl-tRNA synthetase, putative (Trypanosoma cruzi (strain CL Brener)). Put plainly: Trypanosoma cruzi tyrosyl tRNA synthetase (TcYRS) SOP. Format: functional. The following applies: 30 µM.
Assay [11] concerns the target Chromo domain-containing protein 1 (Saccharomyces cerevisiae (strain ATCC 204508 / S288c) (Baker's yeast)) (UniProt P32657). Put plainly: ScCHD-1 Enzyme Inhibition Assay. Also: in the data most compounds retested in dose-response had high values. The assay is classed as functional. Conditions: 30 µM.

Sialic acid-binding Ig-like lectin 9 (Homo sapiens), sequence (Q9Y336 whole entry): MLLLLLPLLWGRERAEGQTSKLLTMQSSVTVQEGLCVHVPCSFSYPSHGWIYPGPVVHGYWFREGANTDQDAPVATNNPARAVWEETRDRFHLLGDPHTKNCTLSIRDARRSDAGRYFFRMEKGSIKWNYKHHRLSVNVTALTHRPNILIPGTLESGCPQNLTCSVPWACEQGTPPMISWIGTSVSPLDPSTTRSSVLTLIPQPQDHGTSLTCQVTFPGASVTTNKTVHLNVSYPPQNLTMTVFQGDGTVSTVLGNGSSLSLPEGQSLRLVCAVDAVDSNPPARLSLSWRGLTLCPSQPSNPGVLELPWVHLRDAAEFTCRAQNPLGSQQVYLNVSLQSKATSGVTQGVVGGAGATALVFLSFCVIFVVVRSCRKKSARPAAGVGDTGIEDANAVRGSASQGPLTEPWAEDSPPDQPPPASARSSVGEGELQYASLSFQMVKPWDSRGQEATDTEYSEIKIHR
Chromo domain-containing protein 1 (Saccharomyces cerevisiae (strain ATCC 204508 / S288c) (Baker's yeast)), sequence (P32657 whole entry, the tested form may be a part): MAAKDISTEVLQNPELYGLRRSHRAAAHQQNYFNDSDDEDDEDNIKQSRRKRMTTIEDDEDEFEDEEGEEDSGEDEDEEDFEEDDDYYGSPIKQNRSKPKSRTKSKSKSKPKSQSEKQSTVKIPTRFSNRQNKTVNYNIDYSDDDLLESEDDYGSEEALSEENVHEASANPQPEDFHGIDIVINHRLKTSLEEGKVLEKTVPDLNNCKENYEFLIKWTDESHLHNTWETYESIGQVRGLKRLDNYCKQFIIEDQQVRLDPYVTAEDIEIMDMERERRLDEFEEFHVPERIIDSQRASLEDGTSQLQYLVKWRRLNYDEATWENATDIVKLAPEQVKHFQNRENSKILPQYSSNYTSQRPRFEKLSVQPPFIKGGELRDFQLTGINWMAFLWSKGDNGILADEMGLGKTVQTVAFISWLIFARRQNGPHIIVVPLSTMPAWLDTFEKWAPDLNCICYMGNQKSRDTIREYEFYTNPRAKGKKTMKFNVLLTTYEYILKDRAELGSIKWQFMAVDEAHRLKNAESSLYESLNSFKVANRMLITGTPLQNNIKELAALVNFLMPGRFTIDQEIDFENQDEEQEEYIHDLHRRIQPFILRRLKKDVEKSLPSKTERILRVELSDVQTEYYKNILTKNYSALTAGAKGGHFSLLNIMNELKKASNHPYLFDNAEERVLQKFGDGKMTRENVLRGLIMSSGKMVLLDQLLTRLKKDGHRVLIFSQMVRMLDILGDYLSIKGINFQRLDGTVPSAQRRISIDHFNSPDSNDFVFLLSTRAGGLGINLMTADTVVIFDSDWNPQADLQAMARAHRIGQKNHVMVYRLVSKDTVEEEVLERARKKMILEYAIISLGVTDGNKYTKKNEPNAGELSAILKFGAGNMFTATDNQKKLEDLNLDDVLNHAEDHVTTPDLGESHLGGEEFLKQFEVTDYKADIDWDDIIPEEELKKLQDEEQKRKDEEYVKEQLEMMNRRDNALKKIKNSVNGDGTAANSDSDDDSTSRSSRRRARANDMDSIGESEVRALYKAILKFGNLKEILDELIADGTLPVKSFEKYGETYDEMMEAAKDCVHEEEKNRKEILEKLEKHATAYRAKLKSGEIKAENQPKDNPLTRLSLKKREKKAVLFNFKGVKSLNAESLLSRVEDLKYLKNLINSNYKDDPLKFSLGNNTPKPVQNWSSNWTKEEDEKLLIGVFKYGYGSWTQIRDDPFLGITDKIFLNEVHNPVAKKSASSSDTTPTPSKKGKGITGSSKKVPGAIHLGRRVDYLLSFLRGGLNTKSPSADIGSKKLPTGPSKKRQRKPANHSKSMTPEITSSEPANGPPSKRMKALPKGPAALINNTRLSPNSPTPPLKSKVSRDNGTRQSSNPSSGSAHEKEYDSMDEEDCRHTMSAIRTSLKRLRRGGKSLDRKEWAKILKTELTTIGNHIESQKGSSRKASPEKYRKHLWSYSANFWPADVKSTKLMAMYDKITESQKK
Protein translocase subunit SecA (Escherichia coli (strain K12)), sequence (P10408 whole entry): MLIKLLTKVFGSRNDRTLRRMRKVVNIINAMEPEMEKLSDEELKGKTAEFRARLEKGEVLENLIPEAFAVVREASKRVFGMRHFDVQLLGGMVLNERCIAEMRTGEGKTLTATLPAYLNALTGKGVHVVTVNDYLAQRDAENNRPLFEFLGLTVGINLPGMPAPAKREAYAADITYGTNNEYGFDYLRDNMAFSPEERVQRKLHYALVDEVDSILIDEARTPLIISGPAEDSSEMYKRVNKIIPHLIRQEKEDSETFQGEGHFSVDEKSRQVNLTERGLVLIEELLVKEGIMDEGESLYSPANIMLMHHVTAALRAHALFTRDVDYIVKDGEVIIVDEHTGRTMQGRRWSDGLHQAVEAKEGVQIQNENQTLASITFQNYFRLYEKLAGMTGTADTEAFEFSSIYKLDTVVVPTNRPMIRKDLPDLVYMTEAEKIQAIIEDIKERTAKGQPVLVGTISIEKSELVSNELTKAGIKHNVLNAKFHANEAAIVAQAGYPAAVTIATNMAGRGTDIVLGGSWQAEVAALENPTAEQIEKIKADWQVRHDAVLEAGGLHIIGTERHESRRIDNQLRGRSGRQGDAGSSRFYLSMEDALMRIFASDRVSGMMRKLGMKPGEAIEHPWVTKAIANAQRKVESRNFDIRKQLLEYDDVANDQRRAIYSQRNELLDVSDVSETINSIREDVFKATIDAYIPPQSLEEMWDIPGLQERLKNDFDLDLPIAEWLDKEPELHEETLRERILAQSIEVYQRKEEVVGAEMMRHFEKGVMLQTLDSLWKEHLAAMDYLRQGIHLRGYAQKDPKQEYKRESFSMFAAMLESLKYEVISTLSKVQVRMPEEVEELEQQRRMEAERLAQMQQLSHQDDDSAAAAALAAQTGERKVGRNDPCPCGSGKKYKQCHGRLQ

For `Cn1ccc(C(=O)N2CCN(c3cc(C#N)ccn3)CC2)cc1=O`, the Percent Effect in assay [1] is -6.91%; in assay [2], 13.5%; in [3] it was -11.9%; in [4], 26.1%; in [5], 4.06%; in assay [6] it was -5.61%. The Percent Effect in assay [7] is 7.21%; in assay [8], 6.78%; in [9], 5.42%; in assay [10], 13.6%; in assay [11] it was -17.3%.

In the case of `Cc1ccccc1CNC(=O)CN1CCN(Cc2nccn2C)CC1`, the Percent Effect is -1.84% in assay [1]; 21.6% in assay [2]; -6.67% in assay [3]; 6.22% in assay [4]; 2.74% in assay [5]; -10.8% in assay [6]. The Percent Effect in assay [7] was 18.4%; in assay [8], 2.02%; in [9], 8.37%; in assay [10], 25.9%; in assay [11] it was -9.21%.

As to `O=C(CSC1=NS(=O)(=O)c2cc(F)ccc2N1)Nc1cccc(Cl)c1`, the Percent Effect was -1.88% in assay [1]; -39% in assay [2]; 1.02% in [3]; -0.207% in assay [4]; 2.86% in assay [5]; -0.645% in assay [6]. For the same compound, the Percent Effect in assay [7] was 21.1%; in [8], 26.7%; in [9], -10.6%; in [10] it was -8.97%; in assay [11], -11.3%.

Consider `CCN1C[C@@H]2[C@@H](OC)CCN(S(=O)(=O)c3ccccc3F)[C@@H]2C1`, for which the Percent Effect is -2.71% in assay [1]; 5.33% in assay [2]; 11.3% in assay [3]; 0.304% in assay [4]; -2.56% in assay [5]; 4.43% in [6]. Also, the Percent Effect is 0.793% in assay [7]; 4.67% in assay [8]; -1.06% in assay [9]; 3.85% in assay [10]; -0.244% in assay [11].

Take `CNc1cc2c(nn1)CCN(C(=O)c1ccoc1)C2`: the Percent Effect in assay [1] is -0.747%; in assay [2], 7.79%; in assay [3], 7.77%; in assay [4], -6.29%; in assay [5], -1.27%; in assay [6], 4%. For the same compound, the Percent Effect in assay [7] was 16.6%; in assay [8], 27%; in [9], 1.91%; in assay [10] it was -25.9%; in assay [11] it was -15%.

As to `CN(Cc1cnn(-c2ccccc2)n1)CC1CCCN1c1cccnn1` (stereo unspecified), the Percent Effect in assay [1] is -3.33%; in assay [2], -36.8%; in assay [3] it was 3.24%; in [4], 7.96%; in [5], 5.7%; in assay [6], 0.36%. The Percent Effect was -3.98% in assay [7]; 8.95% in assay [8]; 8.37% in assay [9]; 13.6% in assay [10]; 1.47% in [11].

Regarding `O=C(O)[C@@H]1CN(C(=O)c2cc(C3CC3)n[nH]2)C[C@H]1c1cccc(F)c1`, the Percent Effect is -3.18% in assay [1]; 16.4% in assay [2]; -3.35% in [3]; 7.52% in [4]; 2.98% in [5]; -7.58% in assay [6]. For the same compound, the Percent Effect in assay [7] is 14.5%; in assay [8], -4.38%; in assay [9] it was 3.12%; in assay [10], 21%; in assay [11] it was -6.55%.

Take `Cn1nccc1C1CCN(CC(O)c2cccc(F)c2)CC1` (stereo unspecified): the Percent Effect in [1] was -3.15%; in [2], 5.06%; in assay [3], 0.204%; in [4], 2.12%; in [5], 6.89%; in assay [6] it was -1.14%. In addition, the Percent Effect in assay [7] is 4.18%; in [8], 15.3%; in assay [9], -0.493%; in assay [10], -8.86%; in assay [11], -4.6%.

Regarding `Cn1ccnc1CN1CCC2(CC1)CC(NC(=O)c1ccccn1)CO2` (stereo unspecified), the Percent Effect in assay [1] is -1.87%; in assay [2], 20.8%; in [3] it was -1.66%; in assay [4], -10.3%; in assay [5], 1.28%; in assay [6] it was 3.23%. For the same compound, the Percent Effect was 9.4% in [7]; 0.302% in assay [8]; -20.1% in [9]; 16.7% in assay [10]; -10.2% in assay [11].

Take `CC1CCN(c2ncc3c(n2)CN(c2ccccc2)C3=O)CC1`: the Percent Effect in assay [1] is -5.32%; in assay [2], 5.2%; in assay [3], -0.285%; in assay [4] it was 2.67%; in assay [5], -5.8%; in assay [6], -30.3%. For the same compound, the Percent Effect in assay [7] is -5.82%; in assay [8] it was -2.62%; in [9] it was 2.15%; in assay [10], 11.1%; in assay [11] it was 5.77%.

As to `Cc1nc(CC(=O)N2CCCCC2c2ccn3ccnc3n2)cs1` (stereo unspecified), the Percent Effect in assay [1] was -1.88%; in assay [2] it was -4.05%; in [3], 11.6%; in assay [4], 4.95%; in assay [5], -1.78%; in assay [6], -3.02%. Moreover, the Percent Effect in assay [7] was 12.6%; in [8] it was 7.12%; in [9] it was -1.07%; in assay [10], 1.3%; in [11], -15.1%.
